About 8,800 targets were measured; listed, in parts, are those with a hit and a random draw of the rest. About 0.5% of all pairs of compound and target were hits. Values without a mark were called inactive.

What all share (test): log2 fold change, soluble protein after heating vs DMSO (PISA); higher = thermal stabilisation; K562 lysate, 10 uM; active = over 0.2 and 3.5 SD of the protein, either way, in both replicates (recomputed)
Compound in assay [1]: C1=CC=C(C=C1)[C@H](COC2=CC3=C(C=C2)NC(=O)N3)NC(=O)C4=CC=CN(C4=O)CC5=CC(=C(C=C5)F)F
The method in brief:
(§1)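 Dounce homogenisation of K562 pellets in PBS pH 7.4 with 1 mM MgCl2 produced a crude extract, used at 1 mg/mL protein. Exposure to 10 μM compound lasted 30 min, and aliquots were then heated for 3 min across 48°C-58°C, pooled and brought to 0.5% NP-40 at 4°C. The supernatant after 21,000xg for 90 min was quantified by TMTpro 16plex LC-MS/MS with channel sums equalised. Duplicate values are given as log-two fold change in thermal stability relative to solvent controls.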

Compound in assay [2]: CC1=C(SC2=C1C(=N[C@H](C3=NN=C(N32)C)CC(=O)N)C4=CC=C(C=C4)Cl)C
The method in brief:
as §1

Compound in assay [3]: c1ccc([C@@H]2C[C@H]2NC2CCNCC2)cc1
The essentials:
as §1

Compound in assay [4]: CC1=C2C(=CC=C1)N=C(N(C2=O)C3=CC=CC=C3C)CN4C=NC5=C(N=CN=C54)N
The method in brief: as §1

Compound in assay [5]: Cc1sc2c(c1C)C(c1ccc(Cl)cc1)=N[C@@H](CC(=O)OC(C)(C)C)c1nnc(C)n1-2
The method in brief: as §1

Chain of UniProt Q15004 (Q15004 whole entry, looked up): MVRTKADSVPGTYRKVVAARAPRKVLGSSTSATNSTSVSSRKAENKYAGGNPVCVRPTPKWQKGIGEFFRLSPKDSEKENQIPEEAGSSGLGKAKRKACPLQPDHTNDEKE
Chain of UniProt Q99755 (Q99755 whole entry, looked up): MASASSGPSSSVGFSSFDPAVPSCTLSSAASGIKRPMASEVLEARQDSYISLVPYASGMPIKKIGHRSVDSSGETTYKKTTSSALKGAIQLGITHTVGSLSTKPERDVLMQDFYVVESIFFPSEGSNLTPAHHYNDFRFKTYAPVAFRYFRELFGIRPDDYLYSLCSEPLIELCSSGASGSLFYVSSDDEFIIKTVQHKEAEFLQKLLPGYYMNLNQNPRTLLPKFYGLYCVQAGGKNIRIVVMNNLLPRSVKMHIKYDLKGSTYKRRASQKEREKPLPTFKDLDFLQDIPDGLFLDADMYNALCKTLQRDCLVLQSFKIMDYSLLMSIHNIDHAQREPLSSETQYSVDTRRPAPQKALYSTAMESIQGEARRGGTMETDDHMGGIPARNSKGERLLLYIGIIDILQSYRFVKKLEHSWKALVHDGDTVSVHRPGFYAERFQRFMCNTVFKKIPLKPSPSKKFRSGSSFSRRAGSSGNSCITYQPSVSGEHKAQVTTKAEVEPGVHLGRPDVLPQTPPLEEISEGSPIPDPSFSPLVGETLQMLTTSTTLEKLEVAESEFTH
Chain of UniProt Q9Y5K3 (Q9Y5K3 whole entry, looked up): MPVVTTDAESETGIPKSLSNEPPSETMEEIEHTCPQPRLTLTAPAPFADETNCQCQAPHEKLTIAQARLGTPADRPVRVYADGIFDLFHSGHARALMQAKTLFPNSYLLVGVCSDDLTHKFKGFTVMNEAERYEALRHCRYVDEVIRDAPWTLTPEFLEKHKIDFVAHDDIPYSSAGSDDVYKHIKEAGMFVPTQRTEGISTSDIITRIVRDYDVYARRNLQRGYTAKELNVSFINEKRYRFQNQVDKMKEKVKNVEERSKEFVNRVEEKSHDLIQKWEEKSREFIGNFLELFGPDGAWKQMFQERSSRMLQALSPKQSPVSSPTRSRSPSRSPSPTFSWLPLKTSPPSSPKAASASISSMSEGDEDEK
Chain of UniProt Q9Y244 (Q9Y244 whole entry, looked up): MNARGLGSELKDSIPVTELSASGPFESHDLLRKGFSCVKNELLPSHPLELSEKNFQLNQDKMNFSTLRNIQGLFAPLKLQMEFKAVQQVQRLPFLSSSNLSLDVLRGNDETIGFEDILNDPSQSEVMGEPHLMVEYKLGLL
Chain of UniProt A8CG34 (A8CG34 whole entry, looked up): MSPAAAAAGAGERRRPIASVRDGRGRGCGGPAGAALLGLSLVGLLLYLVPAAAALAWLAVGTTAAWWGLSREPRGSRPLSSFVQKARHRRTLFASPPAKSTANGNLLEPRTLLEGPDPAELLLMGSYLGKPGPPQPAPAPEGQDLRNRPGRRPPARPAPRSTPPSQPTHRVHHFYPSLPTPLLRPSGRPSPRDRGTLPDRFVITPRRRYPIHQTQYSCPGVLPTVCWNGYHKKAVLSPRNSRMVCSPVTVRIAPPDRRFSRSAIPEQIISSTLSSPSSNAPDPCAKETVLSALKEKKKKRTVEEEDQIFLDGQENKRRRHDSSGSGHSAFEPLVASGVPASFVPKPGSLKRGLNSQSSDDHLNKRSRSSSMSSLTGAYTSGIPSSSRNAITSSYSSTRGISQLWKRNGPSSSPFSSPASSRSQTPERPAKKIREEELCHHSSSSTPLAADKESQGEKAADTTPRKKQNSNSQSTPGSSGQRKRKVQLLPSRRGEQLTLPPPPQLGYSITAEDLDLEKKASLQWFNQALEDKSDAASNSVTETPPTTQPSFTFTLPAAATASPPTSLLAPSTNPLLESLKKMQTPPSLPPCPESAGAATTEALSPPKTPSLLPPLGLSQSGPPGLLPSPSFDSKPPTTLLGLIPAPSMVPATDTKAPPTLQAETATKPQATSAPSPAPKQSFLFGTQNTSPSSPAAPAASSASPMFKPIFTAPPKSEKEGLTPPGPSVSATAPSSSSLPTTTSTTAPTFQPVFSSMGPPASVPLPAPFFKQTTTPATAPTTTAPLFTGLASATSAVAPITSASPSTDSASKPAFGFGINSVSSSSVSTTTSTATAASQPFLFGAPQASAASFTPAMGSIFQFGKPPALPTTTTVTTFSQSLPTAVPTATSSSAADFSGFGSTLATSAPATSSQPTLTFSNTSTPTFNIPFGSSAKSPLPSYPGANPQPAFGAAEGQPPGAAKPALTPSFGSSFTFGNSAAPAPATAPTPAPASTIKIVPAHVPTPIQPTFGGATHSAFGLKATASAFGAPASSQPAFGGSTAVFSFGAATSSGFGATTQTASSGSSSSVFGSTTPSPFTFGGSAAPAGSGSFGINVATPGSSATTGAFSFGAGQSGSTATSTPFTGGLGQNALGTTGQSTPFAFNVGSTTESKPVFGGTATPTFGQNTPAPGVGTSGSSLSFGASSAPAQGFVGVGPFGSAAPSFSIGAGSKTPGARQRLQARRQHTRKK
Chain of UniProt Q9UHX1 (Q9UHX1 whole entry, looked up): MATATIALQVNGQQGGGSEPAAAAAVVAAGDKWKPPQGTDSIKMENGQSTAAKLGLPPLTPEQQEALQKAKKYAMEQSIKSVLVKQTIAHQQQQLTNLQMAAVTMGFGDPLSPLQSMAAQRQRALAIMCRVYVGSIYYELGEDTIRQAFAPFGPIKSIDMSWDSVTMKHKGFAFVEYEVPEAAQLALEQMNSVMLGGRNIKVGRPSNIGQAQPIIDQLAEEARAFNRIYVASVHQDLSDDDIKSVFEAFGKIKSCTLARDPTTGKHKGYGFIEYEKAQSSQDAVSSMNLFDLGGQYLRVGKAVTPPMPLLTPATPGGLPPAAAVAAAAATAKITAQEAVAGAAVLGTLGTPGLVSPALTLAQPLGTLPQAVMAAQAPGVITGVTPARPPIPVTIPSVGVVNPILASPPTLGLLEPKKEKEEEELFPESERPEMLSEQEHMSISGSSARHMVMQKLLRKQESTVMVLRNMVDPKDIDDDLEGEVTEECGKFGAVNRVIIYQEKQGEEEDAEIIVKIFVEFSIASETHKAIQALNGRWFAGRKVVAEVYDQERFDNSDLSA
Chain of UniProt Q9Y4D7 (Q9Y4D7 whole entry, looked up): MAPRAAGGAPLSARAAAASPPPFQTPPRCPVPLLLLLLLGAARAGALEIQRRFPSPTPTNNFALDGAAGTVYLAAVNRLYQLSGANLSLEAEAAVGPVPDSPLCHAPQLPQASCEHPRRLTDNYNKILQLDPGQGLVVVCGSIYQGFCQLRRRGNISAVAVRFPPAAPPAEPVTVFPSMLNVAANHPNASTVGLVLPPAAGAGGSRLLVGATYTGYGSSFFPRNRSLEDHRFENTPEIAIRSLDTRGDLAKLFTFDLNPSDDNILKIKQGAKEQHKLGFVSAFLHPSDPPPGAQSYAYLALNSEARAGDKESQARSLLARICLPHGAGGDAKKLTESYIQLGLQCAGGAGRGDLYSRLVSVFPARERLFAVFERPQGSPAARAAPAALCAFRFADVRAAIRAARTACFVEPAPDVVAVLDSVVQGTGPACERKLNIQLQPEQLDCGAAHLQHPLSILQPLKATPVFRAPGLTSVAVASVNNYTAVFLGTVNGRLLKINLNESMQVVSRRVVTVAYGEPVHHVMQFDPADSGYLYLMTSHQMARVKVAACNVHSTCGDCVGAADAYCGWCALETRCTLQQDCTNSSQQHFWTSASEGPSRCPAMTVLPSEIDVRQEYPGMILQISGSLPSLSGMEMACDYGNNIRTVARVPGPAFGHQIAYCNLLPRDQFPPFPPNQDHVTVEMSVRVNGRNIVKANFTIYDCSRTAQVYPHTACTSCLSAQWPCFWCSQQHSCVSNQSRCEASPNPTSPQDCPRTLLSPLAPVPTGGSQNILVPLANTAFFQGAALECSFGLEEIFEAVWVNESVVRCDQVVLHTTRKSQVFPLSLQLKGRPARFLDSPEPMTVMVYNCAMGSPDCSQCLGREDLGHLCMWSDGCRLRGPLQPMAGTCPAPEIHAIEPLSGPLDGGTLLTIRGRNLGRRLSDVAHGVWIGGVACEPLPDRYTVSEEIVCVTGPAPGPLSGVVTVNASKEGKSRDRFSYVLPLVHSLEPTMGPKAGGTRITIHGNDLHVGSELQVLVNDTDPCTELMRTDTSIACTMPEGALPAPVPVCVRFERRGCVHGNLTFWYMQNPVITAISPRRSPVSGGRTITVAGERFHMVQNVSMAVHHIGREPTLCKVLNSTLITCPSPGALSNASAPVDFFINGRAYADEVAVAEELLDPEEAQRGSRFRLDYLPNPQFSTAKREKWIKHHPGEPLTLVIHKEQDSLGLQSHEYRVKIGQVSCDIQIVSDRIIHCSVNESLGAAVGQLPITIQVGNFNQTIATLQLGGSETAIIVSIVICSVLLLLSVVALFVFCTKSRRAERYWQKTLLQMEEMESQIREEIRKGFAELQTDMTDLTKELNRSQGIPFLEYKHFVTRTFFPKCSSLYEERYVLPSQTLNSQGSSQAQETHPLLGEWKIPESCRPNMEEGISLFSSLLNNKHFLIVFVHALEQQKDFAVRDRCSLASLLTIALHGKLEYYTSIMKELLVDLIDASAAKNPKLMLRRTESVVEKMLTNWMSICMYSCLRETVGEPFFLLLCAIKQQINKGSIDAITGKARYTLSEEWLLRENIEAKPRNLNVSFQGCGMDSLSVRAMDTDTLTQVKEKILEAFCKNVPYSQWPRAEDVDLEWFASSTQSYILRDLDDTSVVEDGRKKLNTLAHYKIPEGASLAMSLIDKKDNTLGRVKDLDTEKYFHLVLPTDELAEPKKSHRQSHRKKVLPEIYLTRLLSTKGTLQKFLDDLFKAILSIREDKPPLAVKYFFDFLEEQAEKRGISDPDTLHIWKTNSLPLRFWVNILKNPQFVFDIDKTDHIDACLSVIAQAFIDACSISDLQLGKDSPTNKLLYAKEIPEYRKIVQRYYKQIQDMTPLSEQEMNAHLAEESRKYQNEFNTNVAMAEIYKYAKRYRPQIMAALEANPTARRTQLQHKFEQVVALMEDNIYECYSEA

With POM121C (UniProt A8CG34), the log2 fold change in assay [1] was 0.058; in assay [2] it was 0.042; in assay [3], -0.02.
As for PDE4DIP (UniProt E9PS60), the values for the log2 fold change in assay [4], in assay [5] and in assay [3] were 0.074, -0.12 and -0.257, respectively.
Take PREP (UniProt H0Y5Y0): the log2 fold change in assay [3] was 0.086.
Regarding PLXND1 (UniProt Q9Y4D7), the log2 fold change is -0.039 in assay [1], 0.082 in assay [2] and 0.029 in assay [5].
Regarding PUF60 isoform 2 (UniProt Q9UHX1), the log2 fold change in assay [1] is 0.091; in assay [2] it was 0.109; in assay [4], 0.035; in assay [3] it was 0.238.
On to PCBP2 (UniProt F8VRH0), for which, in assay [3], the log2 fold change is 0.232.
As for PCLAF (UniProt Q15004), the log2 fold change is 0.053 in assay [1]; 0.016 in assay [2]; -0.037 in assay [4]; -0.059 in assay [5]; -0.039 in assay [3].
Consider PRG4 (UniProt Q92954), for which the log2 fold change was 0.03 in assay [1], -0.081 in assay [2], -0.059 in assay [5] and -1.18 (active) in assay [3].
As for PWP1 (UniProt Q13610), the log2 fold change was 0.041 in assay [1]; -0.041 in assay [2]; -0.052 in assay [4]; -0.004 in assay [5]; 0.088 in assay [3].
As for PCYT1B (UniProt Q9Y5K3), the log2 fold change in assay [1] is -0.006; in assay [2], 0.033; in assay [4], -0.01; in assay [5], -0.03; in assay [3], -0.073.
Taken in the same sequence, the figures for POMP (UniProt Q9Y244) were 0.077, -0.053, 0.045, -0.036 and 0.061.
As to PIP5K1A (UniProt Q99755), the log2 fold change in assay [1] is -0.058; in assay [2], 0.067; in assay [5], 0.059; in assay [3], -0.096.

For the origin of these results see the supplement of paper PMC10849652.
